Values joined by “and” are separate entries in the source; they are usually repeats but may differ in a detail not shown here. Equal entries are not always repeated. This is part of a sample that, as a whole, favours compounds with a hit. Of some 83,000 tested, about 20% had one in any assay.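 Values shown are percent growth following 48 h exposure of cells in 96-well plates to a single concentration of compound; below 10 was considered active.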 Active and inactive are the calls of the source.
The compounds below were run on MDA-MB-468 breast (assay: NCI-60 one-dose screen, 48 h (100 = growth as untreated, 0 = no growth, -100 = all killed)). Conditions: 10 µM unless noted.
In the case of Cc1ccc(NC(=O)Cc2ccc(/C=C/C(=O)c3ncc[nH]3)cc2)cc1, the growth is reported as -0.436% (active).
CCN(CC)CCc1nc(-c2ccccc2)no1 was tested, and the growth was -1.63% (active) and 78.5% (inactive).
With CN1CCN(Cc2ccc(NC(=O)c3cncc(C#Cc4c(N)ncc5ccc(C#N)cc45)c3)cc2C(F)(F)F)CC1 the growth was 96.1% (inactive).
NS(=O)(=O)c1ccc(C(=O)NN2C(=O)c3ccccc3C2=O)cc1 was tested, and the growth was 122% (inactive).
For COc1ccc(-c2nnc(-c3ccc4c(c3)nc(-c3ccccc3)n4C3CCCCC3)o2)cc1, the growth was 83.8% (inactive).
O=C1CC(=O)OC(c2ccc([N+](=O)[O-])cc2)O1 was tested, and the growth was -49.7% (active).
For OCc1ccccn1, the growth was 99.9% (inactive).
For COc1cc(C(=O)c2cc3c(cc2C)OCO3)cc(OC)c1OC, the growth was 27.6% (inactive).
In the case of CN(C)c1ccc(/C=C/C=N/NC(=O)c2cc(O)c(O)c(O)c2)cc1, the growth is reported as 89.1% (inactive).
CCCCN(CCCC)CC(O)CN(CC)CC (stereo not given) was tested, and the growth was 101% (inactive).
With O=C(CCl)NC1c2ccccc2Oc2ccccc21 the growth was 71.5% (inactive).
With O=C1C=CC(=O)N1Cc1ccco1 the growth was 65.4% (inactive).
With CCCCN[C@H]1CC[C@@]2(C)[C@@H](CC[C@@]3(C)[C@H]2[C@H](O)C[C@H]2/C(=C(\CCC=C(C)C)C(=O)OC)[C@@H](OC(C)=O)C[C@@]23C)[C@@H]1C the growth was 88.9% (inactive).
For CCCCCCCc1n(Cc2ccc3ccccc3c2)c2ccccc2[n+]1Cc1ccc2ccccc2c1, the growth was -69.6% (active).
For COc1ccc(-c2nc(SCC(=O)Nc3nc(-c4ccccc4)cs3)[nH]c(=O)c2C#N)cc1, the growth was 84.2% (inactive).

— PubChem BioAssay (NCI)
